Source: PubChem BioAssay
In the library only some 3% were active in any assay of this set; here they are far more common.
aSyn UTR inh: MLPCN primary screen, SNCA 5' untranslated region. alpha-synuclein 5'UTR reporter, inhibitor activity. inhibition, % (tested at 7.5 µM). hit rate 0.82% among 300,000. AID 1813, 2009; in the data active = inhibition above about 60%;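 note: H4 neuroglioblastoma cells stably carrying SNCA 5'UTR luciferase fusion; 0% = DMSO wells and 100% = positive control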
SKKanGAS inh: S. pyogenes SKKanGAS growth inhibitors in kanamycin, primary screen, streptokinase expression inhibitor project, SKKanGAS strain, BacTiter-Glo luminescence; inhibition, % at 7.5 µM; AID 1662, 2009; hit rate 1.3% among 300,000; 6 h;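 active = mean replicate score, as percent of positive control median, at least 50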;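 note: strain carries kanamycin resistance gene driven by streptokinase promoter and grows in 40 µg/ml kanamycin; loss of luminescence reflects streptokinase promoter inhibition or plain growth inhibition; 0% = median of DMSO wells and 100% = positive control at its reference dose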
CSC inhib: cancer stem cell viability inhibitors, primary screen, luminescence; hit rate 1.1% among 300,000; inhibition, % at 7.5 µM; cancer stem cell-like cells viability; AID 2717, 2010; in the data active = inhibition above about 75%; tested in HMLE shEcad cells
IEC-6 tox: cytotoxicity in IEC-6 intestinal epithelial cells, primary screen, cytotoxicity control for KLF5 inhibitor project, cell-based, luminescence | inhibition, % at 5 µM | hit rate 0.78% among 290,000 | IEC-6 cytotoxicity, luminescence viability; in the data active = inhibition above about 22%;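 note: 0% = plate median of test compound wells and 100% = cytotoxic reference compound wells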
KLF5 inhibitor: KLF5 expression inhibitors, primary screen, DLD-1 cells, luminescence; hit rate 0.23% among 290,000; AID 1700, 2009; DLD-1 KLF5 promoter-luciferase reporter; inhibition, % at 5 µM;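 active = inhibition above a per-plate limit of that plate's mean compound inhibition plus 3 SD, cut at about 60% in these data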;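 note: 0% = DMSO wells and 100% = LY294002 at 200 µM; higher means less KLF5 promoter-driven luciferase light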
* = called active by the depositor.

Screening FC(F)(F)c1cc(CCN2CCNC[C@@H]2Cc2ccccc2)cc(C(F)(F)F)c1 returned aSyn UTR inh -22, SKKanGAS inh 8 and CSC inhib 77*.
CCN(CC)S(=O)(=O)c1ccc(C)c(NC(=O)CN2CCN(C)CC2)c1 was read as aSyn UTR inh -9, SKKanGAS inh -6, CSC inhib -4, IEC-6 tox -12 and KLF5 inhibitor -9.
Screening COc1ccc(OC)c(Nc2cc(C)nc3ccccc23)c1 returned aSyn UTR inh 16, SKKanGAS inh 2, CSC inhib 34, IEC-6 tox 5 and KLF5 inhibitor -10.
Screening C/C(=C\c1ccc(C(=O)O)cc1)c1ccc2c(c1)C(C)(C)CCC2(C)C returned CSC inhib 101*.
`Cc1cc(C)n(-c2nc(Nc3ccccc3)nc(-n3nc(C)cc3C)n2)n1` gave aSyn UTR inh -8, SKKanGAS inh 40, CSC inhib 7, IEC-6 tox -2 and KLF5 inhibitor -7.
CCCC(O)(c1ccc(Br)cc1)C(CN1CCOCC1)c1ccc(Cl)cc1 (stereo not given) was read as aSyn UTR inh 3, SKKanGAS inh inconclusive, CSC inhib 93*, IEC-6 tox -8 and KLF5 inhibitor -4.
S=C(NCC1CCCCC1)Nc1ccc(Oc2ccccc2)cc1 was read as aSyn UTR inh 10, SKKanGAS inh 54*, CSC inhib inconclusive, IEC-6 tox 2 and KLF5 inhibitor -24.
C/C(=N/NS(=O)(=O)c1ccc(Cl)cc1)c1cccc(NC(=O)c2ccc(Cl)cc2Cl)c1 was read as aSyn UTR inh -20, SKKanGAS inh 64*, CSC inhib 16, IEC-6 tox 3 and KLF5 inhibitor -130.
For CCCOCc1ccc(O)c2ncccc12 the results were aSyn UTR inh 46, SKKanGAS inh 82*, CSC inhib 32, IEC-6 tox 2 and KLF5 inhibitor 16.
`C=CCn1cnc2c(oc3ccccc32)c1=O` gave aSyn UTR inh -20, SKKanGAS inh 1, CSC inhib -1, IEC-6 tox -1 and KLF5 inhibitor -23.
Cc1ccc(S(=O)(=O)NCc2ccc(C(=O)NC3CCCCC3)cc2)cc1 was read as aSyn UTR inh 8, SKKanGAS inh 1, CSC inhib -11, IEC-6 tox -5 and KLF5 inhibitor -17.
For c1ccc(-c2ncc3c(ccc4ccccc43)n2)cc1 the results were aSyn UTR inh 68*, SKKanGAS inh -14, IEC-6 tox 10 and KLF5 inhibitor -15.
Screening O=C(Nc1nccs1)c1ccc(COc2ccccc2Br)o1 returned aSyn UTR inh -14, SKKanGAS inh 0, CSC inhib 196*, IEC-6 tox 11 and KLF5 inhibitor -43.
Screening CN1CCN(Cc2nc3ccccc3c(=O)n2Cc2nc(-c3cccc([N+](=O)[O-])c3)cs2)CC1 returned IEC-6 tox 13 and KLF5 inhibitor -21.
COc1cc(/C=C2\SC(=Nc3ccccc3)NC2=O)cc(Cl)c1O was read as aSyn UTR inh 21, SKKanGAS inh 27, CSC inhib 27, IEC-6 tox 2 and KLF5 inhibitor -15.
Screening CCOC(=O)c1cnn(-c2nc(-c3ccccc3)cs2)c1C(F)(F)F returned aSyn UTR inh -32, SKKanGAS inh 71*, CSC inhib -6, IEC-6 tox -4 and KLF5 inhibitor -5.
CCC1(c2ccc(F)cc2)NC(=O)N(CC(=O)N2c3ccccc3CC2C)C1=O (stereo not given) was read as CSC inhib 6.
Screening CC1(C)Oc2ccc3ccc(=O)oc3c2/C(=C/NC2CCCCC2)C1=O returned aSyn UTR inh 18, SKKanGAS inh 21, CSC inhib -11, IEC-6 tox 3 and KLF5 inhibitor 11.
Screening CC(C)(C)NC(=S)N/N=C/c1c(Cl)cccc1Cl returned aSyn UTR inh 20, SKKanGAS inh -7, CSC inhib 0, IEC-6 tox -3 and KLF5 inhibitor -31.
Brc1ccc2c(c1)C(C1=NCCN1)c1ccccc1CS2 (stereo not given) was read as aSyn UTR inh 42, SKKanGAS inh -14, IEC-6 tox 67* and KLF5 inhibitor 59.
For COC(=O)Cc1[nH]n(-c2nc3ccccc3s2)c(=O)c1C(C)=Nc1ccc(C)cc1 the results were aSyn UTR inh 98*, SKKanGAS inh 44, CSC inhib -5, IEC-6 tox -2 and KLF5 inhibitor -14.
`CCCCC(CC)CN=C(N)NC(N)=NCCCCCCN=C(N)NC(N)=NCC(CC)CCCC` (stereo not given) gave CSC inhib 103*.
O=C(CN1CCCc2ccccc21)NCCc1ccc(Cl)cc1 was read as aSyn UTR inh -12, SKKanGAS inh 8, CSC inhib -15, IEC-6 tox 4 and KLF5 inhibitor -25.
Screening CCCN1CCc2c(sc(NC(=O)c3ccc(S(=O)(=O)N(C)c4ccccc4)cc3)c2C(N)=O)C1 returned aSyn UTR inh -14, SKKanGAS inh 11, CSC inhib 10, IEC-6 tox -1 and KLF5 inhibitor -38.
CCn1c(SCC(=O)N2CCN(c3ccc(F)cc3)CC2)nc2ccccc2c1=O was read as aSyn UTR inh 21, SKKanGAS inh 9, CSC inhib 77*, IEC-6 tox 0 and KLF5 inhibitor -2.
For COc1ccc(Cc2[nH]n3c(=O)cc(C)nc3c2-c2ccccc2)cc1 the results were aSyn UTR inh 9, SKKanGAS inh 4, CSC inhib 29, IEC-6 tox -2 and KLF5 inhibitor -10.
For COc1cc(/C=C2\SC(=Nc3cccnc3)NC2=O)cc(OC)c1OC the results were aSyn UTR inh 4, SKKanGAS inh 50*, CSC inhib 50, IEC-6 tox -6 and KLF5 inhibitor 3.
COC(=O)[C@H]1[C@H](CCc2ccccc2)NC(=O)N(Cc2ccccc2)[C@@H]1C was read as aSyn UTR inh 0, SKKanGAS inh 73* and CSC inhib 6.
`O=[N+]([O-])c1cc(/C=N/NC(=S)Nc2ccccc2Cl)ccc1Cl` gave CSC inhib 84*, IEC-6 tox 8 and KLF5 inhibitor 0.
`COc1ccc(-c2csc(NC(=S)NC(=O)/C=C/c3ccco3)n2)cc1Br` gave aSyn UTR inh 91*, SKKanGAS inh -6, CSC inhib 79*, IEC-6 tox -4 and KLF5 inhibitor -6.
`Cc1cc(C)c(C#N)c(N2CCN(Cc3ccccc3)CC2)n1` gave aSyn UTR inh 27, SKKanGAS inh -16, IEC-6 tox -3 and KLF5 inhibitor -13.
For CSc1ccccc1OCc1cc(C(=O)NC2CCOC(C)(C)C2)no1 (stereo not given) the results were aSyn UTR inh -12, SKKanGAS inh 9, CSC inhib 1, IEC-6 tox 2 and KLF5 inhibitor -15.
CCN1CCc2c(sc(NC(=O)c3ccc(S(=O)(=O)N4CCCC4)cc3)c2C(=O)NC)C1 was read as aSyn UTR inh -18, SKKanGAS inh 50*, CSC inhib 24, IEC-6 tox 2 and KLF5 inhibitor -20.
`O=C(Cc1cccs1)NCCS(=O)(=O)N1CCN(c2ccccc2F)CC1` gave aSyn UTR inh -11, SKKanGAS inh 0 and CSC inhib -16.
CC(/C=C/c1ccc(N(C)C)cc1)=N/N=C1/NC(=O)CC(C(=O)Nc2ccc(Cl)cc2)S1 (stereo not given) was read as aSyn UTR inh -45, SKKanGAS inh 95*, CSC inhib 37, IEC-6 tox 1 and KLF5 inhibitor -31.
